# PubChem BioAssay AID686996 (Broad Institute, 2013)
# “And” between values parts separate entries of the source, which are not always exact repeats. Equal entries are not always repeated. Hit rate of the full screen: of about 350,000 compounds, about 1,900 (0.54%) were called active.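 Rule for the calls: active = mean inhibition across replicates at least about 35%, with every replicate also reaching that limit (limit read from the data); inconclusive = only one of the two criteria met; inactive = neither criterion met.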 The full list was thinned out, with actives kept by preference. Where a structure was tested more than once in an assay, its records may differ in their call.
# Target: Caspase-6 (Homo sapiens) (UniProt P55212)
# Assay: inhibition of CASP6 peptide cleavage – biochemical, VEID-R110 fluorescence, single point, set 2, primary screen (AID 686996);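 note: 0% = median of neutral control wells and 100% = no fluorescence left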
# Details: purified caspase-6, Z-VEID-R110 cleavage fluorescence; at 12.5 µM; stronger effect = higher value
# Sequence of Caspase-6 (Homo sapiens) (P55212 24-179 limits assumed): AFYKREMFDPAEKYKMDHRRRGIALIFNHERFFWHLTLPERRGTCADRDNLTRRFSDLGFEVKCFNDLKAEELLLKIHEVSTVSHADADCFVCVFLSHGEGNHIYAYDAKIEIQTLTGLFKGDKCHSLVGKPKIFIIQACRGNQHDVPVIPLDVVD
# Sequence of Caspase-6 (Homo sapiens) (P55212 194-293 limits assumed): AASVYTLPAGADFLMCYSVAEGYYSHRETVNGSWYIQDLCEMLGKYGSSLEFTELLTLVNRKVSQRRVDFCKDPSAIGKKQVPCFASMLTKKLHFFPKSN
row,Structure (SMILES),inhibition
1,C[C@H]1CCCCO[C@H](CN(C)C(=O)Nc2ccccc2)[C@@H](C)CN([C@@H](C)CO)C(=O)c2cc(NC(=O)c3ccncc3)ccc2O1,-0.544% (inactive)
2,CC(C)n1ncc2c(C(=O)NCc3ccccc3CN(C)C)cc(C3CC3)nc21,-1.64% (inactive)
3,C[C@@H](O)C#Cc1cnc2c(c1)C(=O)N([C@@H](C)CO)C[C@H](C)[C@@H](CN(C)CC1CCCCC1)O2,2.32% (inactive)
4,C[C@H](CO)N1C[C@H](C)[C@H](CN(C)Cc2cncnc2)Oc2cc(-c3ccccc3F)ccc2S1(=O)=O,-1.88% (inactive)
5,O=C1C(Cl)=C(Oc2ccccc2)C(=O)c2ccccc21,4.78% (inactive)
6,CC(C)(C)S(=O)N1Cc2cc(C(=O)O)nc(-c3cccc(-c4cc5ccccc5o4)c3)c2[C@@H]1CCO (stereo partly drawn),37.1% (active)
7,COc1ccc(S(=O)(=O)/N=C2\C=C(NS(=O)(=O)c3ccccc3)C(=O)c3ccccc32)cc1,55.8% (active)
8,C[C@@H]1CN([C@@H](C)CO)C(=O)Cc2cc(NC(=O)CCN3CCOCC3)ccc2O[C@H]1CN(C)S(=O)(=O)c1ccccc1,-0.675% (inactive)
9,Cc1ccc(S(=O)(=O)N[C@H](CO)C(C)C)cc1,1.4% (inactive)
10,COc1ccc(-c2cc(C(=O)NC(Cc3c[nH]c4ccccc34)C(=O)O)c(C)o2)cc1OC (stereo not drawn),50.7% (active)
11,O=C(C[C@H]1CC[C@H]2[C@@H](COC[C@H](O)CN2S(=O)(=O)c2cccc(F)c2)O1)NC1CCC1,0.605% (inactive)
12,C[C@@H](NC(=O)C[C@H]1CC[C@@H](NC(=O)Cc2ccccn2)[C@@H](CO)O1)c1ccccc1,-7.46% (inactive)
13,CCOc1ccc(C(=O)NCC(=O)N2CCCCCCC2)cc1OCC,-0.226% (inactive)
14,CN1C(=O)c2cc(NC(=O)C3CC3)ccc2OC[C@@H]2O[C@@H](CC(=O)NCC3CCCCC3)CC[C@@H]21,-1.04% (inactive)
15,CO[C@H]1CN(C)C(=O)c2ccc(NS(=O)(=O)c3ccccc3)cc2OC[C@H](C)N(Cc2nccs2)C[C@@H]1C,0.023% (inactive)
16,N#C[C@H]1[C@@H](c2ccccc2C2=CCCC2)[C@H](CO)N1C(=O)c1cccc(F)c1,0.224% (inactive)
17,CC(C(=O)NC1CCS(=O)(=O)C1)N1C(=O)/C(=C/c2ccc(Cl)cc2)SC1=S (stereo not drawn),4.77% (inactive)
18,COc1ccc(C#Cc2cccc(-c3nc(C(=O)O)cc4c3[C@@H](CCO)N(S(=O)C(C)(C)C)C4)c2)cc1OC (stereo partly drawn),35.2% (active)
19,Cc1ccc(S(=O)(=O)Nc2ccc3c(c2)C(=O)N(C)[C@H]2CC[C@H](CC(=O)O)O[C@H]2CO3)cc1,0.009% (inactive)
20,O=S(=O)(c1cc(Cl)ccc1Cl)N1CCN(Cc2ccco2)CC1,4.43% (inactive)
21,Cc1ccccc1-c1ccc2c(c1)O[C@H](CN(C)Cc1ccc(C(=O)O)cc1)[C@@H](C)CN([C@H](C)CO)S2(=O)=O,-3.25% (inactive)
22,COc1ccccc1CNc1nc(Nc2ccccc2Cl)c2sccc2n1,-1.14% (inactive)

row,Structure (SMILES),inhibition
1,N#C[C@H]1[C@@H](c2ccc(C3=CCCCC3)cc2)[C@@H](CO)N1C(=O)Cc1ccncc1,0.643% (inactive)
2,C[C@H](CO)N1C[C@H](C)[C@H](CN(C)C(=O)Nc2cccc(Cl)c2Cl)OCc2ccccc2-c2ccccc2C1=O,0.728% (inactive)
3,CCC(=O)N1CCC2(CC1)CN(Cc1ccc(Cl)cc1)[C@@H](CO)c1[nH]c3cc(OC)ccc3c12,1.51% (inactive)
4,CCCN1[C@H](C(=O)N[C@H](C)c2ccccc2)[C@@H](CO)[C@@H]2Cn3c(ccc(-c4ccccc4)c3=O)[C@@H]21,-1.76% (inactive)
5,C/C=C/c1ccc([C@H]2[C@@H](CO)N(C(C)=O)[C@H]2CNC(=O)c2ccncc2)cc1,-0.501% (inactive)
6,CCN1CCN(C(=O)N[C@@H](C(=O)N[C@@H]2C(=O)N3C(C(=O)O)=C(CSc4nnnn4C)CS[C@H]23)c2ccc(O)cc2)C(=O)C1=O,0.383% (inactive)
7,CCNC(=O)C[C@@H]1CC[C@H]2[C@@H](COc3ccc(NC(=O)NC(C)C)cc3C(=O)N2C)O1,0.619% (inactive)
8,O=C(C1CCCCC1)N1CC(=O)N2[C@H](CO)[C@@H](c3ccc(C#Cc4cccc(F)c4)cc3)[C@@H]2C1,-1.89% (inactive)
9,COc1ccc(S(=O)(=O)Nc2ccc3c(c2)CC(=O)N([C@@H](C)CO)C[C@@H](C)[C@@H](CN(C)C(=O)Nc2c(C)noc2C)O3)cc1,1.08% (inactive)
10,COc1ccc(S(=O)(=O)Nc2ccc3c(c2)CC(=O)N([C@@H](C)CO)C[C@@H](C)[C@@H](CN(C)C)O3)cc1,2.95% (inactive)
11,O=C(N[C@@H]1CC[C@@H](CC(=O)N2CCc3ccccc3C2)O[C@H]1CO)C1CC1,-3.42% (inactive)
12,C[C@@H]1CN([C@H](C)CO)C(=O)c2cc(NC(=O)Cc3ccccc3)ccc2O[C@@H](C)CCCCO[C@H]1CN(C)C(=O)Cc1ccccc1,1% (inactive)
13,COc1ccc2nc(-c3ccccn3)ccc2c1,-1.05% (inactive)
14,COc1ccc(OC)c(NC(=O)Cc2cccs2)c1,25.5% (inactive)
15,COC(=O)C(=Nc1ccccc1)/C(C(=O)C(=O)N(C)c1ccccc1)=C(\O)c1ccc(Cl)cc1,40.1% (active)
16,NC1=CC(=O)C(=O)c2cccnc21,93.8% (active)
17,O=C(COC(=O)Cc1ccc(Cl)cc1Cl)NCc1ccco1,3.33% (inactive)
18,COCCNc1nc(Nc2ccccc2Cl)c2sc(-c3ccccc3)cc2n1,35.1% (active)
19,Cc1cc(C(=O)CCC(=O)NNC(=O)c2ccccc2O)c(C)s1,4.5% (inactive)
20,CO/N=C(\C(=O)N[C@@H]1C(=O)N2C(C(=O)O)=C(COC(C)=O)CS[C@H]12)c1csc(N)n1 (stereo in doubt),13.9% (inactive) and 5.09% (inactive) and 37.7% (active)
21,O=c1nc(N/N=C/c2ccco2)cn[nH]1,55.7% (active)
